In PubChem BioAssay AID2391 (Southern Research Specialized Biocontainment Screening …, 2010):
In all, about 310,000 compounds went through this assay and about 410 (0.13%) were called active. Another 2% or so got no clear call; they are omitted. How the calls were made is not given here. Only a sample is shown. Measured potencies and affinities stand elsewhere.

assay: inhibition of RSV-induced cytopathic effect – HEp-2 cells, primary 10 µM value included (AID 2391); settings: at 10 µM, hits give high values

CPE inhibition, inactive:
O=C(NCc1ccc(F)cc1Cl)C1CCN(S(=O)(=O)N2CCCCC2)CC1 4.02%
Cc1ccc(S(=O)(=O)N(C)C)cc1NC(=O)COC(=O)CCC1CCCCC1 -0.99%
Cc1ccc(C)c(NC(=O)CN(C)C(=O)c2ccc(-c3cccc(C(F)(F)F)c3)o2)c1 0%
Cc1cccc2nc(COc3ccc4ccccc4c3Br)cn12 8.72%
Clc1ccc(OCc2cn3ccccc3n2)c2ncccc12 4.9%
CCn1c(CNS(=O)(=O)c2ccc(Br)cc2)n[nH]c1=S 0.55%
Cc1[nH]c2ccccc2c1/C=N/NC(=O)c1cccc([N+](=O)[O-])c1 1.07%
Cc1[nH]c2ccccc2c1/C=N/Nc1ccc([N+](=O)[O-])cc1S(=O)(=O)Nc1ccc(Cl)cc1 1.27%
C=CCc1cc(Cl)ccc1OCCCNC(C)CC (stereo not drawn) 0.05%
CSc1ccc(/C=C(/NC(=O)c2ccc(C)cc2)C(=O)Nc2cccc(C)c2)cc1 2.91%
COc1ccc(OCc2cccc(C(=O)O)c2)cc1 0.64%
O=C(O)c1cccc(COc2ccccc2Cl)c1 1.88%
COc1cc(CO)ccc1Oc1nc2ccccc2n2cnnc12 2.05%
Cc1ccc(NC2c3ncccc3C(=O)N2Cc2cccs2)cc1C (stereo not drawn) 13.8%
O=C1c2cccnc2C(Nc2ccc(F)c(Cl)c2)N1Cc1cccs1 (stereo not drawn) 18%
Cc1ccc(NC2c3ncccc3C(=O)N2Cc2cccs2)cc1 (stereo not drawn) 8.2%
O=C1c2cccnc2C(Nc2ccc(Cl)cc2)N1Cc1cccs1 (stereo not drawn) 46.8%
CCOC(=O)CNC(=O)c1ccc2[nH]c3ccccc3c2c1 2.11%
CCCn1c(SCC(=O)c2cc(OC)ccc2OC)nnc1-c1ccco1 1.5%
CCOc1ccc(C(c2c(O)nc(SC)[nH]c2=O)c2c(O)nc(SC)[nH]c2=O)cc1 1.1%
CCOC(=O)Cc1csc(NC(=O)C(NC(=O)C2CCCCC2)C(C)C)n1 (stereo not drawn) 3.52%
O=[N+]([O-])c1cccc(-c2csc(Nc3ccccc3)n2)c1 0.52%
COc1ccccc1Nc1nc(-c2cccnc2)cs1 7.69%
CC(=O)c1ccc(OCCCC(=O)Nc2ccc(S(=O)(=O)N3CCOCC3)cc2)cc1 14.5%
COc1ccc(C(=O)Nc2nc3ccccc3s2)c(OC)c1 9.57%
COc1ccc(C(=O)Nc2nc3ccccc3s2)cc1 4.56%
COc1ccc(C(C)=O)cc1CSc1nc2ccccc2c(=O)n1-c1ccccc1 3.07%
Cc1c(C(=O)O)oc2c1ccc1ccccc12 9.18%
COc1ccccc1OCC(=O)Nc1ccc2c(c1)OCO2 1.74%
COC(=O)CN1C(c2ccc(Cl)cc2)=Nc2ccc(Cl)cc2C1c1ccccc1 (stereo not drawn) 11.1%
O=C1CN2C(=Nc3ccc(Br)cc3C2c2ccccc2)CCN1 (stereo not drawn) -0.32%
CCc1ccc(CNC(=O)c2ccc(OC3CCN(C(C)=O)CC3)c(OC)c2)nc1 1.43%
Cc1cc(C)c(NC(=O)c2cccc(NC(=O)c3ccco3)c2)c(C)c1 2.64%
O=C(O)CSc1nnc(Cn2c(=O)sc3ccccc32)n1-c1cccc(Cl)c1 0.38%
NC(=O)CSc1nnc(Cn2c(=O)sc3ccccc32)n1-c1cccc(Cl)c1 2.54%
Cc1ccc(N2CCN(c3ccc(NC(=O)CCC(=O)O)cc3)CC2)cc1 -0.44%
CCCOc1ccc(NC(=O)c2cc3cc(C)ccc3[nH]2)cc1 -0.27%
Cc1cc(C)c(NC(=O)c2ccc(S(=O)(=O)N3CCOCC3)cc2)c(C)c1 1.1%
CC(=O)c1ccc2c(c1)C1C=CCC1C(c1ccncc1)N2 (stereo not drawn) -0.18%
Cc1cc(C)c2c(c1)[C@@H]1C=CC[C@@H]1[C@H](c1ccc(S(=O)(=O)N3CCOCC3)cc1)N2 0.17%
O=C(O)c1cc(Cl)c2c(c1)[C@@H]1C=CC[C@@H]1[C@H](c1ccc(S(=O)(=O)N3CCOCC3)cc1)N2 0.29%
COc1ccc(N(CC(=O)Nc2ccc(F)cc2F)S(=O)(=O)c2c(C)nn(C)c2C)cc1 -1.28%
Cc1cc(-n2c(C)cc(C(=O)CN3C(=O)NC4(CCCCC4C)C3=O)c2C)no1 (stereo not drawn) 1.72%
COc1ccc(N2CCN(c3nc4c(c(=O)n(C)c(=O)n4C)n3CCCc3ccccc3)CC2)cc1 -1.29%
CCOC(=O)C[C@H]1c2ccccc2S(=O)(=O)N1Cc1cc(OC)c(OC)c(OC)c1 1.62%
Cc1ccccc1NC(=S)NCCc1ccc(S(N)(=O)=O)cc1 1.91%
Cc1ccc(C)c(S(=O)(=O)N2CCCCC2CCNC(=O)C(=O)NC2CC2)c1 (stereo not drawn) -1.15%
Cc1ccc(S(=O)(=O)N2CCCCC2CCNC(=O)C(=O)NC2CC2)cc1 (stereo not drawn) 0.46%
Cc1ccc(CN(C)C(=O)c2cc(COc3ccc(F)cc3Cl)on2)o1 6.3%
CSc1ccccc1OCc1cc(C(=O)N(C)Cc2cc(C)[nH]n2)no1 4.8%
Cc1ccc(S(=O)(=O)NCCC(=O)NCc2ccccn2)cc1 -1.85%
O=C(O)c1cccc(CN2C(=O)c3ccccc3C2=O)c1 2.88%
O=[N+]([O-])c1ccc(S(=O)(=O)Nc2cccc(-c3ccc(N4CCOCC4)nn3)c2)cc1 38.2%
O=[N+]([O-])c1ccc(S(=O)(=O)Nc2cccc(-c3ccc(N4CCCC4)nn3)c2)cc1 22.4%
O=[N+]([O-])c1ccccc1S(=O)(=O)Nc1ccc(-c2ccc(N3CCCC3)nn2)cc1 -1.43%
O=[N+]([O-])c1ccccc1S(=O)(=O)Nc1ccc(-c2ccc(N3CCOCC3)nn2)cc1 -1.46%
COc1ccc([N+](=O)[O-])cc1NC(=O)Cn1ccsc1=N 4.59%
O=C(Nc1cccc(Cl)c1)c1ccc(NCCCN2CCOCC2)c([N+](=O)[O-])c1 5.44%
